Measurements published in paper PMC7819943, “Rice protein-binding microarrays: a tool to detect cis-acting elements near promoter regions in rice”.
Whole data set: some 68,000 sequences, median “fluorescence intensity (a.u.)” near 9,100, cut for the highest 2% near 16,000. This excerpt belongs to a sample that is enriched for the highest values.

Target: OsWRKY34 (Oryza sativa, UniProt Q0JBA9 1-250)
Assay: protein-binding microarray (RPBM); PBS, 2% BSA, 51.3 ng/ul salmon testes DNA, 50 uM zinc acetate, 200 nM TF, 25 C, 1 h; high values mean tight binding
Conditions: protein: recombinant; tags: N-terminal polyhistidine and DsRed monomer fusion (pET32a); label: CyDye5-dUTP incorporated in the synthesized complementary strand; 3' TTTTT single-stranded linker to array surface; dsDNA, one strand shown
Summary of the method: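 The binding signal is fluorescence intensity per feature, in arbitrary units, read on an Axon 4000B scanner. Polyhistidine- and DsRed-tagged transcription factors (N-terminal fusions) from E. coli BL21-CodonPlus were purified on Ni–NTA and applied at 200 nM for 1 h at 25 °C to a double-stranded, BSA-blocked custom Agilent array in buffer with 50 µM zinc acetate.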

Chain of OsWRKY34 (Q0JBA9 entry or part of it): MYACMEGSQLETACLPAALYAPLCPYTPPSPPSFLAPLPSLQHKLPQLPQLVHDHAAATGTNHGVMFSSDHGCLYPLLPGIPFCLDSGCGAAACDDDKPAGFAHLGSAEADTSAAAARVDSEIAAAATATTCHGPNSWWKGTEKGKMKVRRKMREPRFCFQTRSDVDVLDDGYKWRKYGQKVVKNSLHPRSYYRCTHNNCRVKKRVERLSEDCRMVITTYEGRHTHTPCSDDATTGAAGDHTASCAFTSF

Sequence	binding signal
TAATGTATGACGCCGTTGACTTTTTAACTAACGTTTGACCCGGAGTCACCTAGTGCAG	28700 fluorescence intensity (a.u.)
CATGTGCTCAAAGCTTATCTGCATACAAGCCTTCGAGACCCGGAGTCACCTAGTGCAG	64100 fluorescence intensity (a.u.)
TATATATATATATATATATATATATATATATGGTGGTGTTCGGAGTCACCTAGTGCAG	20500 fluorescence intensity (a.u.)
GCAGGCGGAGGCGGAGGCGGAGGCGGAGGCGGCGGCGGCGCGGAGTCACCTAGTGCAG	8950 fluorescence intensity (a.u.)
TATATATATATATATATATATATATCTGATGCTCTCTTGCCGGAGTCACCTAGTGCAG	31700 fluorescence intensity (a.u.)
GTGGCGGCGGAGGAGGTGGGATGGGGATTTGATGATGGCCCGGAGTCACCTAGTGCAG	8320 fluorescence intensity (a.u.)
TTTGGGCCGGGTTTTTGGTTTCTTCCTTTTTTTTTCTGGGCGGAGTCACCTAGTGCAG	12600 fluorescence intensity (a.u.)
TGCACTTCTCCACTTCACTCCTCGTCTCTTGCCGTCTTTTCGGAGTCACCTAGTGCAG	13200 fluorescence intensity (a.u.)
AGTGTCTGACACTACTTAAGAAACCATAGCAGTGCTAAAGCGGAGTCACCTAGTGCAG	31200 fluorescence intensity (a.u.)
TTCTTTCCTTACGATTTTTGCTCCTGCTCTAGTTCTTGTTCGGAGTCACCTAGTGCAG	8140 fluorescence intensity (a.u.)
TCTTTTTTTTTTTCATTATTGTTTGAATATTGATTTCACACGGAGTCACCTAGTGCAG	8780 fluorescence intensity (a.u.)
CCCGGCCCATCTCTCTGGCTCGCACTCCGCCTCCGCCACCCGGAGTCACCTAGTGCAG	10500 fluorescence intensity (a.u.)
TTCACGTGTGTTTTGTGTAGTTTTCTACCAGTTTGTTGAACGGAGTCACCTAGTGCAG	8470 fluorescence intensity (a.u.)
ATCCTCTTGTTTCGTACAGGTCACTTAAATAGTTATAAAACGGAGTCACCTAGTGCAG	8300 fluorescence intensity (a.u.)
GTCGGCGCCCATAGTTTTTTTCCGCAAGGGTTTTCTACGTCGGAGTCACCTAGTGCAG	8810 fluorescence intensity (a.u.)
TAGTTTTGTTTAATTCCTGTCTCGGGTTTGGTTGGTTGCTCGGAGTCACCTAGTGCAG	19100 fluorescence intensity (a.u.)
ATTCGTTTCGTATTTATGCCCGATATTATCCGTGCTTCTACGGAGTCACCTAGTGCAG	9200 fluorescence intensity (a.u.)
GCCTTCACAAAATCACAAGCGAATGATTTTACTGCCTTGCCGGAGTCACCTAGTGCAG	9190 fluorescence intensity (a.u.)
CTTCGTTTTTTAATAGATGACGCCGTTGACTTTTTCTCACCGGAGTCACCTAGTGCAG	22000 fluorescence intensity (a.u.)
GATAGGGTTAGGGTTAGGGTTTTCCCTGGTCCGCATCTTCCGGAGTCACCTAGTGCAG	9320 fluorescence intensity (a.u.)
CGTGTCGCACCACATCCAGCGTCCCACGGCCTACCACCGCCGGAGTCACCTAGTGCAG	8700 fluorescence intensity (a.u.)

Sequence	binding signal
CATCGAGTAGCCGCCGCCGCCACCTGGTGCTCGTGACGCCCGGAGTCACCTAGTGCAG	8670 fluorescence intensity (a.u.)
AAATTTTGACTCCTTCAGTTAATGATTTTCGTATACAAATCGGAGTCACCTAGTGCAG	8180 fluorescence intensity (a.u.)
TCCCTCGGTCCCATCGTATATATATATACCGTATGTCCCGCGGAGTCACCTAGTGCAG	9470 fluorescence intensity (a.u.)
AGGGAGAGTGTGGGTGCGTGGGGCATATGGTGGTGCGGTGCGGAGTCACCTAGTGCAG	9950 fluorescence intensity (a.u.)
CCTATTTTTGATGTTCCGGATTTTTTCTTTGCGGCCAAAACGGAGTCACCTAGTGCAG	11700 fluorescence intensity (a.u.)
AAAAACTGGGCCAGCTTTTTGTTTTTTTTACCACCCACAGCGGAGTCACCTAGTGCAG	9010 fluorescence intensity (a.u.)
TTTCAGGTTTTGCATTTCACACCTCTGTCGTCATACTTGACGGAGTCACCTAGTGCAG	17800 fluorescence intensity (a.u.)
GACTTTTCGGTTCTTAAGCTGACTTATAATTAGTCTAAACCGGAGTCACCTAGTGCAG	8630 fluorescence intensity (a.u.)
CTCGTTTGATCTCTCAGTTGGGAGCATTATTTCTGCGCATCGGAGTCACCTAGTGCAG	10800 fluorescence intensity (a.u.)
GTCTCTCTCACCGTCTCCGTGCTCCTCCGCCGCCCAAGGGCGGAGTCACCTAGTGCAG	12900 fluorescence intensity (a.u.)
GGTTGGTTTCTTTGTTTTTCTCTTATATTTACACTATATTCGGAGTCACCTAGTGCAG	23800 fluorescence intensity (a.u.)
GCCCCGAGCGGGCCGAGCTCCCATCGTCTCATCGCCCCAACGGAGTCACCTAGTGCAG	11600 fluorescence intensity (a.u.)
AGGACACCTTAGCATTCAGCCATCTTATTTCTCTGTATTACGGAGTCACCTAGTGCAG	9420 fluorescence intensity (a.u.)
GGCCCCACGTTTCATCCTCACGACCGTGTCCAACCCAGGGCGGAGTCACCTAGTGCAG	10300 fluorescence intensity (a.u.)
AAACATGTGCTAAAAAGTCAACGGTGTCAAACATTTTGAACGGAGTCACCTAGTGCAG	10400 fluorescence intensity (a.u.)
CGCCGCCACCGCGACTCCTCGCATTCGTCCCCACCACATCCGGAGTCACCTAGTGCAG	9990 fluorescence intensity (a.u.)
AAAAAAATCTCGTTGTTACTGTCTATAGATCACTATATTACGGAGTCACCTAGTGCAG	8570 fluorescence intensity (a.u.)
TAAAGTCAAACTGTTTTTTTAAGTTTGACCAAGCTTTTGACGGAGTCACCTAGTGCAG	10400 fluorescence intensity (a.u.)
AACAGCCTGTTTTTGTGTGTTTTTTTCGTAAGTAATTAGTCGGAGTCACCTAGTGCAG	8760 fluorescence intensity (a.u.)
CCACTGACTACTGATGGGTGTGTTGATAGTGTTTTGTCAGCGGAGTCACCTAGTGCAG	8870 fluorescence intensity (a.u.)
CTTCCTTCCTAACGTATCGCCCACATTCCTCCACGTCTCCCGGAGTCACCTAGTGCAG	8980 fluorescence intensity (a.u.)

Sequence	binding signal
TGGTGGTGAGGAGGAGGAGGAGGAGGGCGGGGTCGTCGTCCGGAGTCACCTAGTGCAG	16200 fluorescence intensity (a.u.)
GTTGTTCTTGGCGGCTAGGTCGTGGGGTTTTCTTGTTTCGCGGAGTCACCTAGTGCAG	22800 fluorescence intensity (a.u.)
TAGTTTTCTCAGGTGTTTGGGAATTGGTTGGTGAAGATGACGGAGTCACCTAGTGCAG	9450 fluorescence intensity (a.u.)
CGCGCGGTCGAGGAGGGTGGGGCCGCCGCGCTCACCTCCGCGGAGTCACCTAGTGCAG	8480 fluorescence intensity (a.u.)
AGTGTTTGGTTTGAGGAGGACTAGTGGGGTGGTTTTTTGACGGAGTCACCTAGTGCAG	13900 fluorescence intensity (a.u.)
CTAAATGTTTGACGCCGTTGACTTTTTAAATATGTTTGACCGGAGTCACCTAGTGCAG	32300 fluorescence intensity (a.u.)
AACCTTTTCTTTCTTTCTTCACTTTGGTTGCGTTGCGTCTCGGAGTCACCTAGTGCAG	24200 fluorescence intensity (a.u.)
TTGTGGCAATGGCGGCGGTGGCGGTGGCGGTTGGGGTGGCCGGAGTCACCTAGTGCAG	11500 fluorescence intensity (a.u.)
TGGCTTGGTCCGCTAGTTCCTAACATCATGACAGTATTTTCGGAGTCACCTAGTGCAG	8280 fluorescence intensity (a.u.)
CGTCCGTCTCCATCTGACACCTCCCAGTGCTTGCGCCCATCGGAGTCACCTAGTGCAG	8030 fluorescence intensity (a.u.)
GATTCTAAACATCCACTCACACCTCATTTTTTTCATTAGCCGGAGTCACCTAGTGCAG	9350 fluorescence intensity (a.u.)
TGACTCTATTTTTTCCTTCGGTCTGCTGTCTGCACTCTGGCGGAGTCACCTAGTGCAG	11300 fluorescence intensity (a.u.)
GTTTTTTAATAGATAACGCCGTTGACTTTTTTTCACATGTCGGAGTCACCTAGTGCAG	21500 fluorescence intensity (a.u.)
CCTCTTTATTCCATTAGCTTTTTTCATCTTCTGCTCCATCCGGAGTCACCTAGTGCAG	10500 fluorescence intensity (a.u.)
ATGATTTTTGGGTCATTTGGTTTGTTTTTGACTTTTGCAACGGAGTCACCTAGTGCAG	12100 fluorescence intensity (a.u.)
GTGCTCTCTGCTGGCTGCGACGCCATATATGCCTTTCTTCCGGAGTCACCTAGTGCAG	8720 fluorescence intensity (a.u.)
AAACCCTCTCTCTCTCTCTCTCTCACACACACACGCAAACCGGAGTCACCTAGTGCAG	10300 fluorescence intensity (a.u.)
GCTTGCTCCAGGTGACCCAACTTTTCCATTTCCATGCATTCGGAGTCACCTAGTGCAG	11300 fluorescence intensity (a.u.)
ATTTTGTTTCTCCTTGGTTGGTTTTGCTTCACCTAGATCACGGAGTCACCTAGTGCAG	11200 fluorescence intensity (a.u.)
GGGCAAGGGGAGCGGATGGGCGGGGAGGAGGCAGGCTGCGCGGAGTCACCTAGTGCAG	11600 fluorescence intensity (a.u.)
TCTTGGGCTTGGGCCTTTGCTATTGTATTGGGTTGGGCCTCGGAGTCACCTAGTGCAG	8400 fluorescence intensity (a.u.)

Sequence	binding signal
ATCTCCCATGTGTGCATGCATCTTTTTTTGTTGTTTGCTGCGGAGTCACCTAGTGCAG	11200 fluorescence intensity (a.u.)
GAGGTTAGCTCGCCTCTGATTGGGTTGGTTGGGTGGTCGGCGGAGTCACCTAGTGCAG	10100 fluorescence intensity (a.u.)
ACAATCCATTTTATTCCAACAGATATATACACGGGGACAACGGAGTCACCTAGTGCAG	8410 fluorescence intensity (a.u.)
CTACATCTTCTCTCGCTATCTCTCTCTGTACTCTCTCTCTCGGAGTCACCTAGTGCAG	11400 fluorescence intensity (a.u.)
AAATCATTTAGAAACACAACCTTTTCCACTGTTCAGGATTCGGAGTCACCTAGTGCAG	8030 fluorescence intensity (a.u.)
TCGTTGACTTTCTTGCCGTCTCGCCGCCGCCGCCGCCATGCGGAGTCACCTAGTGCAG	23600 fluorescence intensity (a.u.)
ATTTTGACTTTTTGGTTGCGCTATTTGATTACTCGTCTTACGGAGTCACCTAGTGCAG	19400 fluorescence intensity (a.u.)
AATCACCTCCCTTATCTTACCTGCATGACAAATGCCTCGACGGAGTCACCTAGTGCAG	8590 fluorescence intensity (a.u.)
TTCTACTTCTACACCTCGCAATGAAAAAAACAAATTTGACCGGAGTCACCTAGTGCAG	8060 fluorescence intensity (a.u.)
TCACCCTTCACCTGCATGATCCTCTCTTTTTCAATCCCTCCGGAGTCACCTAGTGCAG	9340 fluorescence intensity (a.u.)
CTCATCTCACCCGTCACTACTGCACTGCGCACCATTGCCGCGGAGTCACCTAGTGCAG	8540 fluorescence intensity (a.u.)
TGGAGTGGAGTTTCGATAGGTGTGGCGGGGAGGGAGGGAGCGGAGTCACCTAGTGCAG	19800 fluorescence intensity (a.u.)
TTTCATGTCGCTCCTTGTCGTTGCTGCTCTTTGGGTGCAACGGAGTCACCTAGTGCAG	11100 fluorescence intensity (a.u.)
CATCGCCTCCGCTTCTGCTTTTTTTTTTCTTTTTTCTCGTCGGAGTCACCTAGTGCAG	10200 fluorescence intensity (a.u.)
AGGTGAGAGGAGGAGAGAGACGGGTTTAGGGCTTTAGGAGCGGAGTCACCTAGTGCAG	8040 fluorescence intensity (a.u.)
TCCCACCTTCCGCTCGTTTTTCTTGAGCATATGCTTCTCACGGAGTCACCTAGTGCAG	10100 fluorescence intensity (a.u.)
AGTTTTGTTTCTTTCCTGTTCACAGTTCACCTTTGCCTTTCGGAGTCACCTAGTGCAG	12400 fluorescence intensity (a.u.)
CTACCCTATGCTATGAGACCGCTCTTATTCCGGGGTTTAACGGAGTCACCTAGTGCAG	9760 fluorescence intensity (a.u.)
AGAACAGTTTTTAATCTGACATGTGCCTGTAGTTTGTTGTCGGAGTCACCTAGTGCAG	10600 fluorescence intensity (a.u.)
TTTTTCGTTTCCTTTCCGTGTTCTTTTTTTTTTCTTCCATCGGAGTCACCTAGTGCAG	10100 fluorescence intensity (a.u.)
TCCTTAGCTCCGCGGATTTGTTCACCATCACCACCATCACCGGAGTCACCTAGTGCAG	8780 fluorescence intensity (a.u.)
